A structure can be active in one record and inactive in another. Activity calls are given as the source filed them. The calls were made as follows: active = hit-call score of the fitted dose curve at least 0.9, where 1 is the maximum; inactive = score below 0.9.
Assay: APR_HepG2_MitoticArrest_1hr: Apredica 1-hour HepG2 Assay for Mitotic Arrest (AID 2282672)
Conditions: high-content imaging, actives raise or lower the signal
Experimental: APR_HepG2_1hr is a cell-based, multiplexed-readout assay that uses HepG2, a human liver cell line, with measurements taken at 1 hour after chemical dosing in a 384-well plate.APR_HepG2_MitoticArrest_1hr is one of 10 assay component(s) measured or calculated from the APR_HepG2_1hr assay. It is designed to make measurements of cell phenotype, a form of morphology reporter, as detected with fluorescence intensity signals by HCS Fluorescent Imaging technology.Data from the assay component APR_HepG2_MitoticArrest_1hr was analyzed into 1 assay endpoint. This assay endpoint, APR_HepG2_MitoticArrest_1hr, was analyzed with bidirectional fitting relative to DMSO as the negative control and baseline of activity. Using a type of morphology reporter, measures of protein for gain or loss-of-signal activity can be used to understand the signaling at the pathway-level as they relate to the gene . Furthermore, this assay endpoint can be referred to as a primary readout, because this assay has produced multiple assay endpoints where this one serves a signaling function. To generalize the intended target to other relatable targets, this assay endpoint is annotated to the cell cycle intended target family, where the subfamily is arrest.
Cells were treated with dimethyl sulfoxide (DMSO) as a solvent control at a final concentration of 0.5% v/v or with compounds in DMSO with a resulting final DMSO concentration of 0.5% v/v. Compound treatment was done at concentrations of 0.39, 0.78, 1.56, 3.12, 6.24, 12.5, 25, 50, 100, and 200 uM in duplicate on each plate. Cells were treated with compounds for 1, 24, or 72 hr. Carbonyl […] m-chloro-phenylhydrazone (CCCP) and taxol were used as positive controls for mitochondrial function and cytoskeletal stability, respectively; DMSO served as the negative control for this experiment. Cells were fixed by the direct addition of 50 uL formaldehyde in Hank's Balanced Salt Solution (HBSS) to a final concentration of 3.7%. After incubation in the fixation medium for 30 min at room temperature (293-298 K), cells were rinsed twice with HBSS and treated with cell permeabilization buffer (16 uL of 0.5% Triton X-100) for 10 min at room temperature (293-298 K) before labeling. For mitochondrial membrane potential and mitochondrial measurements, pre-fixed cells were incubated with 50 uL of MitoTracker Red CMXRos (Invitrogen) at a concentration of 250 nM for 30 min before fixation. In the remaining cases, post-fixed cells were labeled by incubation with a multiplexed mixture of primary antibodies in HBSS for 60 min at room temperature (293-298 K) to detect immunoreactivity of c-Jun (1:500), phospho-histone H3 (1:100), phospho-histone H2A.x (1:200), p53 (1:400), alpha-tubulin (1:200) and Hoechst 33342 (2 ug/mL). Cells were labeled for multiplexed imaging on two separate plates: a) Hoechst 33342, MitoTracker Red, phospho-histone H3, and alpha-tubulin, and b) Hoechst 33342, phospho-histone H2A.x, and c-Jun. A final rinse with HBSS (50 uL) was performed before analysis. The primary and secondary antibodies for the proteins were phospho-histone H3 (rabbit anti-phospho-histone H3 and FITC-donkey anti-rabbit IgG), phospho-histone H2A.x (mouse anti-phospho-histone H2A.x and FITC-donkey anti-mouse IgG), c-Jun (rabbit anti-phospho-c-Jun and Cy3-donkey anti-rabbit IgG), p53 (sheep anti-p53 and Cy5-donkey anti-sheep IgG), alpha-tubulin (mouse anti-alpha-tubulin and Cy5-donkey anti-mouse IgG). These antibodies are available as the CellCiphr HepG2 assay kit (Millipore).Digital images of each well were captured using a Cellomics ArrayScan VTI (Thermo Scientific Cellomics) (0.8 NA objective, 0.63x optical coupler, and XF-93 filter set) at 20x magnification. The images were acquired using the autofocus feature of the ArrayScan instrument, which entails the following steps. First, the camera focuses on channel 1 (Hoechst 33342), where nuclei are identified. Second, a Z offset of 1 um is used for capturing mitochondria (MitoTracker Red). […]

Structure (SMILES)	outcome	AC50
COC(=O)C=C(C)OP(=O)(OC)OC	inactive	–
C=CCC1=C(C)C(OC(=O)C2C(C=C(C)C)C2(C)C)CC1=O (stereo not given)	inactive	–
CS/C(C)=N/OC(=O)N(C)SN(C)C(=O)O/N=C(\C)SC	–	29.7 µM (active)
COc1ccc(C(c2ccc(OC)cc2)C(Cl)(Cl)Cl)cc1	inactive	–
COc1cnc(OC)n2nc(NS(=O)(=O)c3c(OCC(F)F)cccc3C(F)(F)F)nc12	inactive	–
CCCCNC(=O)OCC#CI	inactive	28.8 µM (active)
CCCC1COC(Cn2cncn2)(c2ccc(Cl)cc2Cl)O1 (stereo not given)	inactive	–
CN(C)C(=S)SSC(=S)N(C)C	inactive	–
Fc1ccc(Oc2ccnc3cc(Cl)cc(Cl)c23)cc1	inactive	–
CO/C=C(/C(=O)OC)c1ccccc1Oc1cc(Oc2ccccc2C#N)ncn1	inactive	–
N#Cc1nn(-c2c(Cl)cc(C(F)(F)F)cc2Cl)c(N)c1S(=O)C(F)(F)F (stereo not given)	inactive	–
COC(=O)N(OC)c1ccccc1COc1ccn(-c2ccc(Cl)cc2)n1	inactive	–
N#Cc1cc(Br)c(O)c(Br)c1	inactive	–
O=C(O)COc1nc(Cl)c(Cl)cc1Cl	inactive	–
COc1nc(NC(C)C)nc(NC(C)C)n1	inactive	–
O=C(O)c1nc(Cl)ccc1Cl	inactive	–
CC(C)Oc1cc(-n2nc(C(C)(C)C)oc2=O)c(Cl)cc1Cl	inactive	–
COC(=O)C(C)Oc1ccc(Oc2ccc(Cl)cc2Cl)cc1 (stereo not given)	inactive	–
CCCCC(CC)COC(=O)c1ccccc1C(=O)OCC(CC)CCCC (stereo not given)	inactive	–
Cc1cc(Cl)ccc1OCC(=O)O	inactive	–

Structure (SMILES)	outcome	AC50
CNC(=O)ON=CC(C)(C)SC	inactive	–
CC(C)(C)c1ccc(CSc2cnn(C(C)(C)C)c(=O)c2Cl)cc1	inactive	–
CC(Oc1ccc(Cl)cc1Cl)C(=O)O (stereo not given)	inactive	–
Cc1ccc(-c2c(Cl)nc(C#N)n2S(=O)(=O)N(C)C)cc1	inactive	–
CCCCOC(=O)c1ccccc1C(=O)OCCCC	inactive	–
N#CC(CCc1ccc(Cl)cc1)(Cn1cncn1)c1ccccc1 (stereo not given)	inactive	–
COc1nc(C)nc(NC(=O)NS(=O)(=O)c2ccccc2CCC(F)(F)F)n1	inactive	–
OC(c1ccc(Cl)cc1)(c1cncnc1)c1ccccc1Cl (stereo not given)	inactive	–
C#CCOS(=O)OC1CCCCC1Oc1ccc(C(C)(C)C)cc1 (stereo not given)	inactive	–
COC(=O)c1ccccc1C(=O)OC	inactive	–
CC1COC(Cn2cncn2)(c2ccc(Oc3ccc(Cl)cc3)cc2Cl)O1 (stereo not given)	inactive	–
COP(N)(=O)SC (stereo not given)	inactive	–
COP(=S)(OC)Oc1nc(Cl)c(Cl)cc1Cl	inactive	–
Oc1ccccc1-c1ccccc1	inactive	–
CCOC(=O)C(Cl)Cc1cc(-n2nc(C)n(C(F)F)c2=O)c(F)cc1Cl (stereo not given)	inactive	–
CCNc1nc(Cl)nc(NCC)n1	inactive	–
CCCN(CCC)c1c([N+](=O)[O-])cc(S(N)(=O)=O)cc1[N+](=O)[O-]	inactive	–
CCOc1cc(Oc2ccc(C(F)(F)F)cc2Cl)ccc1[N+](=O)[O-]	inactive	–
CNC(=S)S	inactive	–

Reference: PubChem BioAssay (EPA / NIEHS)
